The whole screen tested about 190,000 compounds, of which about 810 (0.43%) were called active. For the sample, actives were picked, then their nearest neighbours and some compounds at random. Values without a mark were called inactive. No stated cut-off is given here; in the data, active means inhibition above about 50%; inactive means the rest.

Usually inhibition stands for the change of the read-out against control, counted positive when it falls.

Chain of Mannose-6-phosphate isomerase (Homo sapiens) (P34949 whole entry, looked up): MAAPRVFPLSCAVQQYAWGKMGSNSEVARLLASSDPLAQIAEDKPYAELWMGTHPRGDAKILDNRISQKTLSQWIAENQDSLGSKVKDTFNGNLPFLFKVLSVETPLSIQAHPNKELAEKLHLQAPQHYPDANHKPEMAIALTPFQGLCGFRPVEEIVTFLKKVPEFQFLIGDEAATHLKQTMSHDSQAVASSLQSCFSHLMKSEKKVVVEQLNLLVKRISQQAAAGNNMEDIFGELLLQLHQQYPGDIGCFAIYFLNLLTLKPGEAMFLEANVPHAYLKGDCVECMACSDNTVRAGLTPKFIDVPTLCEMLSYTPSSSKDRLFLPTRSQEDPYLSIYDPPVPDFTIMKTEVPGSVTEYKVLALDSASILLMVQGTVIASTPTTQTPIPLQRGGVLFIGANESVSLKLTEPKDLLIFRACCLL

This experiment concerns the target Mannose-6-phosphate isomerase (Homo sapiens) (UniProt P34949). Kind of experiment: MPI enzyme activity inhibition – biochemical, fluorescence intensity, coupled assay, primary screen (AID 1209).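 Further: plate controls were DMSO vehicle for no effect and wells lacking substrate for full effect.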 Particulars: purified PMI enzyme, at 20 µM, hits give high values.
Regarding `C=C(C)CSc1nnc2n(N)c(=O)c3ccccc3n12`, the inhibition is -4.8%.

Regarding `CC(C)(C)Cc1nnc(NC(=O)Cc2ccc([N+](=O)[O-])cc2)s1`, the inhibition is -4.5%. In the case of `CCn1c(SCC(=O)Nc2cc(C)on2)nc2c(c1=O)SC(C)C2` (centres undefined), the inhibition is 8.4%. The same measure for `COc1ccc(N=C2C(=O)Nc3ccccc32)cc1`: 12.5%; for `O=C(O)c1cccc(N2C(=O)/C(=C/c3ccc(SCc4ccc(Cl)cc4)o3)SC2=S)c1`: 73.3% (active); for `COc1ccc(C(=O)Nc2ccc(CN3CCCCC3)cc2)cc1`: 3%.

Regarding `C=CCn1c(=S)[nH]c2ccccc2c1=O`, the inhibition is 1.8%. As for `O=[N+]([O-])c1cc2c(cc1C=Nc1ccccc1)OCO2`, the inhibition was 55.1% (active).

As to `CC(C)NC(=S)Nc1cccc2cnccc12`, the inhibition is -4.7%. The value for `O=C(/C=C/c1ccc(Br)cc1)NC(=S)NNC(=O)c1ccco1` was -1.2%; that for `O=c1[nH]c2cc3c(cc2cc1C(c1nnnn1CC1CCCO1)N1CCCC1)OCO3` (centres undefined) was -6.3%; that for `C=CCOc1c(Cl)cc(CNc2ccc3[nH]c(=O)[nH]c3c2)cc1OC` was 26.3%. `OCc1ccccc1N=c1ssnc1Cl`: the inhibition was 78.3% (active). In the case of `O=C(Cn1cnc2ccccc2c1=O)NCCC(=O)Nc1ccc2c(c1)OCO2`, the inhibition is -1.6%. The value for `Cc1cc(C)cc(NC(=S)Nc2cccc3cnccc23)c1` was 66.2% (active); that for `O=C(CSCC(=O)N1CCOCC1)Nc1ccccc1` was -11.1%. The same measure for `CNC(=S)Nc1ccc(OC)c(OC)c1`: 7.4%; for `O=C1SC(SC(=Nc2ccccc2)Nc2ccccc2)C(=O)N1c1ccccc1` (centres undefined): -11.6%. `Cn1c(SCC(=O)N=Nc2c(O)[nH]c3ccccc23)nc2ccccc21`: the inhibition is 3.1%.

Take `O=C1CCC/C1=C/Nc1ccc2c(c1)OCO2`: the inhibition was 26.9%.

As to `CCC[n+]1c(C)sc2c3c(ccc21)CCCC3`, the inhibition was 22.9%. In the case of `COc1cc2c(C#N)c(N3CCN(c4ccccc4OC)CC3)nc(N)c2c(N)n1`, the inhibition was 47.2%. The same measure for `O=C(CSc1nccc(-c2ccc(Br)cc2)n1)NCCc1ccccc1`: 0.8%; for `CCCCn1c(NC(=O)c2ccco2)c(S(=O)(=O)c2ccc(C)cc2)c2nc3ccccc3nc21`: 50.9% (active). The same measure for `COc1cc2c(cc1OC)C1=C(C#N)CN(CC(=O)O)CN1CC2`: 70.5% (active); for `COc1ccc(OCc2nnc(SCC(=O)N(C)Cc3ccccc3)n2N)cc1`: 50.1% (active).

In the case of `CC(C(=O)N1CCCCC1)n1sc2ccccc2c1=O` (centres undefined), the inhibition was -2.6%.

On to `COCCn1c(C(=O)N2CCCC2)cc2c1C[C@H]1CN(C(=O)c3ccccc3)[C@@](Cc3ccc(F)cc3)(C(=O)OC)[C@@H]21`, for which the inhibition is 13.8%.

For `COc1cc(C2NC(=O)NC(c3ccccc3)=C2C(C)=O)ccc1OCC#N` (centres undefined), the inhibition was 20.2%. The value for `COc1ccc(/C=N/Nc2nc(N3CCCC3)nc(N3CCCC3)n2)cc1O` was -10.3%; that for `O=C(OC1CCOC1=O)c1cc(-c2ccccc2)nc2ccccc12` (centres undefined) was 8.9%. The value for `O=C(CSc1nnnn1-c1ccccc1)N1CCc2ccccc2C1` was 4%; that for `CCCCc1nc(Cl)c(C#N)c2c1CSC(C)(C)C2` was 13.1%; that for `COc1ccccc1NC(=O)Cn1cnc2c(oc3ccccc32)c1=O` was 4.7%. For the molecule `O=S1(=O)N=C(Nc2nncs2)c2ccccc21`, the inhibition was 23.3%. The value for `CCCSc1nnc2[nH]c(=O)cc(N)n12` was -1.4%; that for `O=[N+]([O-])c1cc([N+](=O)[O-])c2c(=Nc3ccccc3)n(-c3ccccc3)n(O)c2c1` was 10.6%. The value for `Cc1oc2c(c1C(=O)c1ccccc1)C(=O)C(=O)c1ccccc1-2` was 73.6% (active); that for `CCN(CC)CCOC(=O)c1c(C)oc2ccc(O)cc12` was 81.6% (active).

`CCOC(=O)c1cnc2c(-c3ccccc3)c(C)nn2c1N`: the inhibition was 9.6%. The value for `N#Cc1cc(N)ccc1Sc1ccccc1` was 4.7%. The same measure for `S=C(NCC1CCCO1)Nc1cccc(Cl)c1` (centres undefined): -4.4%; for `CCc1ccc(O)c(N=Cc2cccc(C)c2O)c1`: 18.5%. The value for `COc1cc(C(=S)N2CCN(c3cccc(Cl)c3)CC2)ccc1O` was 58.8% (active). `CC1CCc2c(sc(NC(=O)CCCn3cnc([N+](=O)[O-])n3)c2C(N)=O)C1` (centres undefined): the inhibition was 1.2%. The same measure for `CCOC(=O)c1cccc(NC(=O)CSc2nnnn2C)c1`: -7.4%.

On to `COc1ccc2nc(N=Nc3ccc(N(C)C)cc3)sc2c1`, for which the inhibition was -5.8%. Turning to `Cc1nn(C)c(C)c1CS(=O)(=O)c1ccccc1`, the inhibition was -8.9%. The value for `Cc1sc(NC(=O)c2cc(-c3ccccc3)nc3ccccc23)c(C(N)=O)c1C` was 17%; that for `COc1cc(-c2cc(=O)c3ccccc3o2)ccc1O` was 5.9%. Regarding `CCC(C)(C)n1nnnc1C(c1cc2cc(C)ccc2[nH]c1=O)N1CCCc2ccccc21` (centres undefined), the inhibition was 44.4%. In the case of `Fc1ccc(NC(=S)Nc2cccc3cnccc23)cc1`, the inhibition was 10.9%.

For `COc1ccc(C(=O)Nc2c(Cl)cc(Cl)cc2C(=O)NCCN2CCOCC2)cc1`, the inhibition is 2.6%. `c1ccc2[nH]c(SCCN3CCOCC3)nc2c1`: the inhibition was -3.1%.

Regarding `CCCOc1ccc(C(=O)CCN2CCN(C(=O)OCC)CC2)cc1`, the inhibition is -7.1%. As to `COc1ccc(N2CCC(CNS(=O)(=O)c3cccc(C(F)(F)F)c3)C2)cc1` (centres undefined), the inhibition was 65.5% (active).

As to `Cc1cc(C)c2nc3s/c(=C/c4ccc5c(c4)n(C)c(=O)n5C)c(=O)n3c2c1`, the inhibition is 37.9%. The same measure for `CC1(C)CC2(CC(c3ccccc3)Oc3cc(O)ccc32)NC(=O)N1` (centres undefined): 2.6%. The same measure for `Cc1ccccc1-c1cc(C(=O)Nc2sc(C)c(C)c2C(N)=O)c2ccccc2n1`: 19.7%.

As for `COC(=O)c1ccccc1NC(=O)COC(=O)/C=C/c1ccco1`, the inhibition was -15%.

With `COc1cc(-c2nnc(SCc3cc(=O)oc4cc(C)ccc34)o2)cc(OC)c1OC`, the inhibition is 12.5%. The value for `Cc1cccc(N=Cc2cc3c(cc2[N+](=O)[O-])OCO3)c1` was 49.7%; that for `COc1ccc(S(=O)(=O)Nc2ccc(O)c(Sc3ncn[nH]3)c2)cc1` was 10.6%. The same measure for `COc1cc(C(=O)ON=C2C(C)=CC(=O)C=C2C)cc(OC)c1OC`: 59.4% (active); for `Cc1c(Br)c([N+](=O)[O-])nn1CC(=O)NCc1ccccc1`: 1.2%; for `CCC(c1c(C)n(C)n(-c2ccccc2)c1=O)c1c(C)n(C)n(-c2ccccc2)c1=O`: -4.4%. `O=C(CSc1nc2ccccc2c(=O)[nH]1)c1ccc(O)cc1O`: the inhibition is -5.9%. For `Cc1ccc(C)c(N2CCN(C(c3ccc(N(C)C)cc3)c3nnnn3C(C)(C)C)CC2)c1` (centres undefined), the inhibition is 12.6%.

On to `COC(=O)c1ccc(NC(=O)CSc2n[nH]c(-c3ccncc3)n2)cc1`, for which the inhibition is 11.1%. The value for `CCOC(=O)c1sc(=S)n(-c2cc(F)ccc2F)c1N` was 37.9%. For `COC(=O)c1sc(NC(=O)c2cc(-c3ccccc3)nc3ccccc23)c(C#N)c1C`, the inhibition is 5.2%.

For the molecule `COc1ccc(Br)cc1-c1noc(-c2ccccc2)n1`, the inhibition is 11.5%. The value for `Cc1ccc(O)c(C(=O)c2cnc3c(c2)CN(C)C(=O)N3)c1` was 3.7%; that for `CCN1C(=O)C(CC(=O)Nc2ccc(OC)cc2)N(CCc2ccc(OC)cc2)C1=S` (centres undefined) was -4.1%; that for `Cc1cccc(Nc2c([N+](=O)[O-])c(=O)n(C)c3ccccc23)c1` was 2.7%. Regarding `Cc1ccccc1N=Cc1cccc(O)c1O`, the inhibition was 74.1% (active). The value for `CC(NS(=O)(=O)c1ccccc1)C(c1cccs1)N1CCN(C)CC1` (centres undefined) was 1.7%; that for `COc1ccc(C(NC(=O)/C=C\c2ccco2)c2ccc(OC)c(OC)c2)cc1` (centres undefined) was 3.2%.

On to `O=C(Nc1cccn(Cc2cccc(F)c2)c1=O)NC1CCCCC1`, for which the inhibition is 14.9%. The value for `CC(Sc1nnc(COc2ccc([N+](=O)[O-])cc2)n1C)C(=O)O` (centres undefined) was 0.2%; that for `COC(=O)c1sccc1NC(=O)CSc1ccccc1N` was 12.4%. Consider `CN(C)/C=C1/Oc2c(ccc3ccccc23)C1=O`, for which the inhibition was 21.5%. The same measure for `COc1cccc(/C=N/NC(=O)c2ccccc2)c1OS(=O)(=O)c1ccccc1`: 2.4%; for `CS(=O)(=O)c1ccc2nc(NC(=O)CCC(=O)c3cccs3)sc2c1`: -8.5%; for `CCN(C(=O)CSc1nnc(Cn2nnc3ccccc32)o1)c1nc(C)cs1`: 9.1%. Take `CCN(CC)Cc1cc(NC2=NS(=O)(=O)c3ccccc32)ccc1OC(=O)c1ccccc1`: the inhibition was -5.8%. The same measure for `Cc1cc(C)c(Nc2cc(S(=O)(=O)O)c(N)c3c2C(=O)c2ccccc2C3=O)c(C)c1`: 91.5% (active); for `COc1ccc(Cc2nnc(NC(=O)c3c(-c4ccccc4)noc3C)s2)cc1`: 12.3%. Regarding `CC(C)(Cc1ccc(O)cc1)NC(=O)CC(=O)N=Nc1c(O)[nH]c2cc(Br)ccc12`, the inhibition is 51.6% (active).

Consider `COc1ccc(C(=O)C2CCCN(C(=O)c3cccs3)C2)cc1F` (centres undefined), for which the inhibition was -2.9%.

In the case of `COc1ccc(S(=O)(=O)NCCSCc2ccco2)cc1`, the inhibition is 8.5%. The same measure for `CC(C)CNC(=S)N(Cc1ccco1)Cc1cc2cc3c(cc2[nH]c1=O)OCCO3`: 19.9%; for `COC(=O)c1ccc(C2C(Oc3ccccc3)C(=O)N2CCc2ccc(OC)c(OC)c2)cc1` (centres undefined): -2.9%. The same measure for `COc1ccc(/C=N\NC(=O)COc2ccc(C(C)(C)C)cc2)cc1Cn1nc(C)cc1C`: -2.3%; for `Cc1c(N=C2C(=O)Nc3ccccc32)c(=O)n(-c2ccccc2)n1C`: 0.4%.

Regarding `CCOC(=O)C1=C(C)N(C)C(=O)NC1c1c(C)nn(-c2ccc(C)cc2)c1Cl` (centres undefined), the inhibition was -6.5%. The value for `S=c1[nH]c2cc(Cl)ccc2s1` was -15.2%; that for `CC1=C(C)/C(=N\OS(=O)(=O)c2ccc(C)cc2)C=CC1=O` was 75.6% (active); that for `COc1ccc(-n2cnc3cc([N+](=O)[O-])ccc32)cc1` was 5.5%.

For the origin of these results see PubChem BioAssay AID1209 (Sanford-Burnham Center for Chemical Genomics, 2008).
